# The sample as a whole holds a higher share of hits than the screen did.
# Dicer processing = inhibitors of Dicer pre-microRNA processing, primary screen, biochemical, cat-ELCCA, chemiluminescence; Endoribonuclease Dicer (Homo sapiens), Q9UPY3; cat-ELCCA pre-miR-21 Dicer processing; active compounds read high; z-score at 25 µM; hit rate 6% among 47,000; AID 1347074, 2019; in the data active means z-score above about 3, passing the limit was not always enough;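 further: plate controls were vehicle for no effect and no enzyme for full effect; higher signal means more uncleaved substrate so more Dicer inhibition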
# Target sequence (Q9UPY3 whole entry, looked up): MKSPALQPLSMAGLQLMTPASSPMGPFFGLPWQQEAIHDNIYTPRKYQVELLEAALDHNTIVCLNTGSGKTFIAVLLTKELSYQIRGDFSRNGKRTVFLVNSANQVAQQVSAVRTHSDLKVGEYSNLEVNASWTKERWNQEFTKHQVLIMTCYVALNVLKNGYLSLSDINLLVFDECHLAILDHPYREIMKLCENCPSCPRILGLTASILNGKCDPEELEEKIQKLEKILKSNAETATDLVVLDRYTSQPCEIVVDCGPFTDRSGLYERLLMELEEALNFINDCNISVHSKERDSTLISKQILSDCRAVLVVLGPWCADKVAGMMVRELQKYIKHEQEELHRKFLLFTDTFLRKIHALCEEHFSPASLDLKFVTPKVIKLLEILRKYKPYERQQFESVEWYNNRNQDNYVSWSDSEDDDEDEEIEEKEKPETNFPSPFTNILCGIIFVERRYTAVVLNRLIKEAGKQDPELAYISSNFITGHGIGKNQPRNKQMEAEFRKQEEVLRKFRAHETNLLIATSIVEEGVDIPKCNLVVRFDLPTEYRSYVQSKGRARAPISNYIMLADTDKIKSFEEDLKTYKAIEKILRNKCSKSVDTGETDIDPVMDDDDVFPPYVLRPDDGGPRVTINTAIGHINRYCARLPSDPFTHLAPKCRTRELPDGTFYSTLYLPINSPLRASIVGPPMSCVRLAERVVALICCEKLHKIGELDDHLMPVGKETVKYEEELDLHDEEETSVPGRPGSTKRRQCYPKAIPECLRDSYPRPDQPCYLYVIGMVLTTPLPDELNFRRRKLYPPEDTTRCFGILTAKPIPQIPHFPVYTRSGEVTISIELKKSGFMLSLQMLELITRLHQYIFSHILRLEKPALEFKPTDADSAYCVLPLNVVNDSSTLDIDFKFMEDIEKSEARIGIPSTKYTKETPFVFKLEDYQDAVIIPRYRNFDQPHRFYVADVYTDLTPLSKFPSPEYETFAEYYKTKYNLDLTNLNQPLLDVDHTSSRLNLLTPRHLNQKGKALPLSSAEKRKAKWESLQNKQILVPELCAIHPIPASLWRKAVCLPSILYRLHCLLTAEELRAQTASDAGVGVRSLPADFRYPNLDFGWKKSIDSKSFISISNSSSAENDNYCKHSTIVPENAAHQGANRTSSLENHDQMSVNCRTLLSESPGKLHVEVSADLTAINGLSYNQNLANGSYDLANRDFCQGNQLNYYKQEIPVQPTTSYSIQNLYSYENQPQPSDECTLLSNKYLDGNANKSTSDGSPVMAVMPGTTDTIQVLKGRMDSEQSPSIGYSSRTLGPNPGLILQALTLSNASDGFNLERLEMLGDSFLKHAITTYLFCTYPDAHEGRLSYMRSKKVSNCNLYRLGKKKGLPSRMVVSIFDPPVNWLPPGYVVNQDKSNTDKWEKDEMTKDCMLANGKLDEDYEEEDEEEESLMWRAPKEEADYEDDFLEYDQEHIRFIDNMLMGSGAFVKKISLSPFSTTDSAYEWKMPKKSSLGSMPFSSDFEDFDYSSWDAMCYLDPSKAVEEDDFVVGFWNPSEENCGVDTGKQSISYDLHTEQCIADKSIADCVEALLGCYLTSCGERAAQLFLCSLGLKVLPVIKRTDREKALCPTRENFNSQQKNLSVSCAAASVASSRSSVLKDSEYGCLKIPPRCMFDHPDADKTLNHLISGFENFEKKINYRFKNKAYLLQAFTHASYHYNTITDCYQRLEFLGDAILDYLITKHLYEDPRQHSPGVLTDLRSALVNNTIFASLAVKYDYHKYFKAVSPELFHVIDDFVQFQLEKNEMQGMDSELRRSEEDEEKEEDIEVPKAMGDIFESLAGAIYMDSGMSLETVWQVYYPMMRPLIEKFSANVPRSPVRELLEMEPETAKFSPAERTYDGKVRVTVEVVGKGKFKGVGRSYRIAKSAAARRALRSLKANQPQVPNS
# * marks the source's active call; other numbers are inactive results.
SMILES,Dicer processing
CCOC(=O)C(NC(=O)c1ccccc1Cl)(Nc1cc(C)ccn1)C(F)(F)F (stereo unspecified),-0.24
CC1CCC2C(=O)N(c3ccc(Cl)cc3)C(=O)C2C1 (stereo unspecified),-1.5
CCCCCc1nc2scc(-c3ccc(OC)c(OC)c3)c2c(=O)o1,0.89
CC1(C)NC(=O)N(CC(O)COc2ccccc2Cl)C1=O (stereo unspecified),0.98
O=C(Oc1ccc2oc(=O)sc2c1)c1ccccc1Cl,7.2*
Cc1ccc(OCC(=O)NNC(=S)NC(C)c2ccccc2)c2c1CCC2 (stereo unspecified),-1.6
COc1ccc(O)c(C2=NN3C(C2)c2cc(Cl)ccc2OC3c2ccsc2)c1 (stereo unspecified),1.1
CC(C)(C)c1ccc(NC(=O)NC2Cc3ccccc3C2)cc1,0.36
C=C1SC(Nc2cc(Cl)cc(Cl)c2)=NC1(CC)CC,0.85
N#CC(C#N)=NNc1ccccc1Oc1ccc(Cl)cc1Cl,3.9*
CCOC(=O)COc1c(C(=O)OCC)sc2c1c(=O)n(-c1ccccc1)c(=S)n2-c1ccccc1,-0.91
Oc1ccc(Cl)cc1C1=NN2C(C1)c1ccccc1OC2c1cccnc1 (stereo unspecified),0.4
N#CCCN(Cc1ccccc1)S(=O)(=O)c1ccc(F)cc1,-0.74
COc1cc(C)nc(N(C#N)C(C)C)n1,-1.6
O=S(=O)(/N=C/c1ccccc1O)c1ccc(N=Cc2ccccc2O)cc1,-0.95
CCOC(=O)C1=NN(c2ccc(OC)cc2)C2C(=O)N(c3ccccc3)C(=O)C12 (stereo unspecified),4.7*
COC(=O)c1cn(C(=O)c2cnn3c(C(F)F)cc(-c4ccc(OC)cc4)nc23)c2ccccc12,1.2
Cc1ccc(C(=O)N2CCN(C(=O)CSc3nnc(N)s3)C2)cc1,-0.88
CN1CCN(Cc2c(O)ccc3c(=O)c(-c4cccc(Cl)c4)c(C(F)(F)F)oc23)CC1,-0.98
CCOc1ccc(-c2nc(-c3ccc(Cl)cc3)no2)cc1OCC,3.6*
CN(C)CCCN1c2ccccc2CCc2ccc(Cl)cc21,25
Cc1c(CNC(=O)c2cc3n(n2)C(C(F)(F)F)CC(c2ccc4c(c2)OCO4)N3)cnn1C (stereo unspecified),-1.9
Cc1c(C(=O)O)cc(C(C)(C)C)n1CCSCc1c(F)cccc1Cl,-1.4
O=C(Nc1n[nH]c(-c2ccccc2)c1Br)c1ccc(Cl)cc1,-0.87
C#CCSc1ccccc1C1=NCCCN1,0.68
SMILES,Dicer processing
O=C(CSc1n[nH]c(=O)n1-c1cccc(F)c1)Nc1ccc(Cl)cc1,1.2
COc1cccc(C2C3=C(CC(c4ccccc4)CC3=O)Nc3ccccc3N2C(=O)C2CC2)c1 (stereo unspecified),3.7*
CCOC(=O)N1CCN(c2nc3c([nH]2)c(=O)n(C)c(=O)n3C)CC1,1.6
CC1CCCC(C)N1S(=O)(=O)c1ccc(NC2=NS(=O)(=O)c3ccccc32)cc1 (stereo unspecified),0.79
O=C(NCC1CCCO1)c1nn2c(C(F)(F)F)c3c(nc2c1Cl)-c1ccccc1CC3 (stereo unspecified),2.9
O=C(Nc1nnc(C(F)(F)F)s1)c1c(F)cccc1F,-0.09
O=C(O)/C=C/C(=O)NCCNC(=O)Cc1ccc(O)cc1,-0.53
O=c1cc(C(F)(F)F)nc(C2CC2)[nH]1,-1.2
O=C(O)[C@@H]1CSC([C@H](O)[C@H](O)[C@@H](O)[C@@H](O)CO)N1 (stereo partly specified),-0.66
O=C(O)c1cc2n(n1)C(C(F)(F)F)CC(c1ccc(Cl)cc1)N2 (stereo unspecified),1.7
CC1=C(C(=O)OCC(C)C)C(c2ccc3c(c2)OCO3)C2=C(CC(c3ccccc3)CC2=O)N1 (stereo unspecified),0.61
O=C(c1cnn2c1NC(c1ccccc1)CC2C(F)(F)F)N1CCCCC1 (stereo unspecified),0.97
C(=C\CSC1=NCCN1)/CSC1=NCCN1,0.3
O=C(NC(=S)NCCc1ccccn1)c1ccccc1,3.1*
O=C1/C(=C/c2ccc(Cl)cc2Cl)COc2ccc(Cl)cc21,2
CC1Cc2cc(/C(O)=C3/C(=O)C(=O)N(CC4CCCO4)C34C(=O)N(C)c3ccccc34)ccc2O1 (stereo unspecified),1.5
CCOC(=O)/C(C#N)=C/c1cn(-c2ccccc2)nc1-c1ccc(Cl)cc1,0.29
Cc1ccc(C(=O)NCC(=O)O)cc1[N+](=O)[O-],-1.6
CCOC(=O)c1c(C)n(-c2ccccc2)c2ccc(OC(C)=O)cc12,1.4
COCCCNC(=S)N/N=C/c1cccc(OC)c1O,4.2*
Cc1noc(-c2ccc(Cl)cc2)c1C(=O)NNC(=O)c1ccc(C(F)(F)F)cc1,3.8
CC1(C)CC(=O)c2c(nc(SCC(=O)NCc3ccc4c(c3)OCO4)c(C#N)c2-c2ccccc2)C1,-1.1
Cc1onc(-c2c(F)cccc2Cl)c1C(=O)OCc1sccc1-n1cccc1,-0.2
O=C1CC(N2CCN(c3ccccc3O)CC2)C(=O)N1c1ccccc1F (stereo unspecified),2.3
Cc1onc(-c2c(Cl)cccc2Cl)c1NC(=O)N/N=C/c1c(Cl)cccc1Cl,0.08
SMILES,Dicer processing
CCN(CC)CCNc1nc2c(c(=O)n(C)c(=O)n2C)n1Cc1ccc(F)cc1,3.3*
CCSc1nnc2c(n1)OC(c1ccc(O)cc1)Nc1ccccc1-2 (stereo unspecified),-0.74
Cc1cc(C)nc(-n2[nH]c3nccc(-c4ccc5c(c4)OCO5)c3c2=O)n1,-1
CCOC(=O)c1cnn2c(C)cc(-c3ccc(OCC)cc3)nc12,-1.9
C=CCNC(=O)c1cnn2c(C(F)F)cc(-c3ccc(C)cc3)nc12,2.9
CCOC(=O)/C(C#N)=C/c1ccc(C(F)(F)F)cc1,0.51
COc1ccc(C2C(C(=O)c3cccs3)=C(O)C(=O)N2c2nncs2)cc1 (stereo unspecified),-1.2
Cc1ccc(N2C(=O)C3ON(c4ccccc4)C(c4cccnc4)C3C2=O)cc1 (stereo unspecified),-0.52
Cc1ccc(Cn2c(=O)oc3ccccc32)cc1,-0.05
CCOC(=O)c1sc(SC)c(C(C)O)c1C (stereo unspecified),3.9*
Cc1noc(N2C(=O)C3C4C=CC(C4)C3C2=O)c1C (stereo unspecified),-0.05
O=S(=O)(c1ccc(-c2ccno2)s1)N1CCN(CCN2CCOCC2)CC1,1.3
CC[n+]1c(/C=C/c2ccc(N(C)C)cc2)sc2ccccc21,0.65
CCCc1cc(-c2n[nH]c(C)c2-c2ccc(C(=O)OCC)o2)c(O)cc1O,3.9*
COc1ccc(C2=NN3C(C2)c2cc(Br)ccc2OC3c2ccncc2)cc1 (stereo unspecified),8.2*
O=C(CC1(O)C(=O)N(Cc2ccccc2)c2ccccc21)c1ccc(Cl)cc1 (stereo unspecified),3*
COc1ccccc1C1CCN(c2ccc(C3OCCO3)cc2[N+](=O)[O-])CC1,-0.9
CN(C)S(=O)(=O)c1ccc2c(c1)oc(=O)c1cc(S(=O)(=O)N(C)C)ccc12,-0.56
Cc1ccc(-c2csc3nc(-c4cccs4)oc(=O)c23)cc1,5.4*
Cc1oc2ccc(NS(=O)(=O)c3ccc(F)cc3)cc2c1C(=O)O,-1.6
C=CCNC(=S)NNC(=O)c1cnn(-c2ccccc2)c1N,1.6
CCCCSc1sc(C(=O)O)c(-c2ccc(Cl)cc2)c1C#N,-0.42
Cc1nnc(SCc2ccccc2Cl)[nH]c1=O,3*
CCC(=O)N/N=C(\C)c1ccc(Oc2ccccc2)cc1,-0.46
CCN1CCN(C2=NC3(CCCCC3)C(C#N)C(=O)N2)CC1 (stereo unspecified),-0.51
SMILES,Dicer processing
COc1ccc(C(=O)CSc2nc(C)cc(C)n2)cc1C,-0.42
COC(=O)c1sccc1Oc1ccc(C(F)(F)F)cc1NC(=O)c1cnn(-c2ccc([N+](=O)[O-])cc2)c1C(F)(F)F,4*
CCCCCOC(=O)Cn1nnc2sc3c(c2c1=O)CCC(C)C3 (stereo unspecified),3.5*
COc1cccc(C2=NN3C(C2)c2cc(Br)ccc2OC3c2cccnc2)c1 (stereo unspecified),7.2*
COc1ccc(C2CC(=O)C3=C(C2)NC(C)=C(C(=O)OC(C)C)C3c2ccc(O)c(OC)c2)cc1 (stereo unspecified),5.9
Cn1c(=O)c2c(nc(Cl)n2Cc2cccc(Cl)c2)n(C)c1=O,0
O=C1C2=C(C(c3ccccc3)=NCCN2)C(c2ccccc2F)N1c1ccccc1 (stereo unspecified),0.84
CC(C)Sc1nc(N2CCCC2)c2c(c1C#N)CC(C)(C)OC2,-0.59
CC(=O)c1ccc(N/C=C/C(=O)c2ccc(F)cc2)cc1,0.22
NNC(=O)c1ccc([N+](=O)[O-])cc1Cl,-0.83
CCCCCCCN=C(C1=C(O)C(=O)N(c2ccccc2)C1=O)c1ccccc1,-0.35
CCN(CC)C(=O)c1[nH]c(C)c(C)c1C,-0.34
COc1ccc2c(c1)C(=O)N(c1ccc(C)cc1)C(=O)C2,1.2
Cc1nn(C)c2ncc3c(=O)[nH]n(C)c3c12,0.49

# Screening data as filed in PubChem BioAssay.
